Measured values reported in PubChem BioAssay (NCI).
Compounds without any hit were thinned out: in the full panel of roughly 83,000, 20% have a hit.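 Results are percent growth after 48 hours of single-concentration exposure. 100 means growth as in untreated cells, lower positive values show inhibition; negative values down to -100 show cell death.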 Values without a mark were called inactive. Activity calls are given as the source filed them. How the source made its calls: active means growth percent below 10; inactive means the rest.

Assays:
Assay in all cases: NCI-60 one-dose screen, 48 h (100 = growth as untreated, 0 = no growth, -100 = all killed)
Conditions in all cases: 10 µM unless noted
T-47D breast = tested on: T-47D breast
BT-549 breast = tested on: BT-549 breast
MDA-MB-435 melanoma = tested on: MDA-MB-435 melanoma
SW-620 colon = tested on: SW-620 colon
MCF7 breast = tested on: MCF7 breast
HCT-116 colon = tested on: HCT-116 colon
HCC-2998 colon = tested on: HCC-2998 colon
KM12 colon = tested on: KM12 colon

Compound	growth (T-47D breast)	growth (BT-549 breast)	growth (MDA-MB-435 melanoma)	growth (SW-620 colon)	growth (MCF7 breast)	growth (HCT-116 colon)	growth (HCC-2998 colon)	growth (KM12 colon)
COc1nc(OC)nc(-c2cc(-c3cc(OC)c(OC)c(OC)c3)no2)n1	103%	120%	111%	102%	93.7%	105%	112%	102%
COc1cccc2c1n([O-])c1cccc(OC)c1[n+]2=O	50.2%	71.5%	91.5%	68%	36.9%	48.5%	-4.2% (active)	73.3%
COc1cccc2c1nc1cccc(OC)c1[n+]2[O-]	32%	32.9%	98.4%	50%	32.8%	39.3%	-47.5% (active)	54.9%
CC1=NN(c2cccc(Cl)c2)C(=O)/C1=C\c1cn(-c2nc(N3CCOCC3)nc(N3CCOCC3)n2)c2ccccc12	99.8%	103%	100%	110%	98.9%	94.9%	104%	107%
CCOc1ccccc1/C=N\N=C(N/N=C/c1ccccc1OCC)N/N=C/c1ccccc1OCC	16.1%	31.8%	13.4%	12.1%	3.52% (active)	13.1%	23.9%	10.7%
CC(O)C(N)=O (centres undefined)	94.7%	102%	103%	105%	94.6%	94.2%	100%	103%
COc1cc(OC)c(NC(=O)n2ncc3cc(Nc4ncnc5ccccc45)ccc32)cc1Cl	97.3%	78.1%	105%	116%	98.1%	101%	89.7%	104%
CCOc1ccc(N(C)c2ccc(/C=C/C3=[N+](C)c4ccccc4C3(C)C)cc2)cc1	23.2%	3.12% (active)	-51% (active)	-40.4% (active)	10.1%	-45.6% (active)	11.4%	-93% (active)
Nc1cc(N)c2nc(-c3ccccc3)c(NCCc3ccc(Cl)c(Cl)c3)nc2c1	-11.5% (active)	-70.4% (active)	-88.2% (active)	-86.7% (active)	-2.91% (active)	-90.8% (active)	-94.9% (active)	-83.4% (active)
COc1ccc(C2=NN(C(=O)c3cc(-c4ccc(C)cc4)nc4ccccc34)C(c3cc(-c4ccccc4)nn3-c3ccccc3)C2)cc1 (centres undefined)	72.7%	90.6%	102%	96.7%	88.4%	81.4%	102%	90.8%
O=C(C(=O)N1CCOCC1)c1ccc(O[C@H]2O[C@H](CO)[C@@H](O)[C@H](O)[C@@H]2O)cc1	107%	99.3%	108%	107%	100%	96.6%	79%	110%
COc1ccc(Nc2c3ccccc3nc3ccccc23)cc1	30.6%	42.2%	31.3%	24.2%	11.5%	13%	46%	37.6%
CC(C)(C)c1ccc([I+]c2ccc(C(C)(C)C)cc2)cc1	11.3%	-5.08% (active)	-49.1% (active)	14.9%	7.68% (active)	7.47% (active)	13.4%	-30.6% (active)
O=C(Oc1ccccc1)c1ccccc1Cl	100%	96.8%	103%	104%	102%	102%	108%	98.9%
CCCCCCCCCCC1OC(C)CC(C)O1 (centres undefined)	88.7%	101%	107%	103%	98.6%	97.3%	101%	103%
O=C1N/C(=N\c2nnc(-c3ccc(O)cc3)s2)S/C1=C\c1ccccc1O	97.9%	97%	94.4%	96.1%	88.4%	91.7%	106%	96.7%
COC(=O)/C(Br)=C/c1c[nH]c2ccc(Br)cc12	72%	88.7%	85.7%	94.4%	75%	69.1%	102%	92%

Compound	growth (T-47D breast)	growth (BT-549 breast)	growth (MDA-MB-435 melanoma)	growth (SW-620 colon)	growth (MCF7 breast)	growth (HCT-116 colon)	growth (HCC-2998 colon)	growth (KM12 colon)
OCCN1CCN(CC/C=C2/c3ccccc3Sc3ccc(C(F)(F)F)cc32)CC1	62.5%	75.2%	35.2%	83.5%	56.6%	41.5%	21.4%	63.4%
O=C(NCCO)C(F)(F)F	95.8%	106%	108%	105%	95.6%	108%	97%	107%
O=C1C(Cl)=C(Nc2ccc(Nc3ccccc3)c(NC3=C(Cl)C(=O)c4ccccc4C3=O)c2)C(=O)c2ccccc21	14.9%	53.3%	113%	33.8%	73.7%	51.2%	55.1%	31.6%
O=S(=O)(O)c1ccc2c(c1)Sc1cc(S(=O)(=O)O)ccc1O2	110%	127%	92.6%	104%	106%	106%	102%	108%
CC(C)(C)C(=O)OCOP(=O)(OCOC(=O)C(C)(C)C)C1CC(O)N(O)C1=O (centres undefined)	36%	-8.94% (active)	68.5%	39.1%	15.3%	20.9%	38.1%	33.3%
CCCCCCN(CCCCCC)CCC(=O)Nc1ccc(S(=O)(=O)c2ccc(NC(=O)CCN(CCCCCC)CCCCCC)cc2)cc1	60%	87.5%	90.5%	84.6%	68.7%	61.2%	32.5%	89.5%
O=c1c(N=Nc2nccs2)c(-c2ccccc2)[nH]n1-c1nc(-c2ccccc2)cs1	43.7%	19%	26.7%	40.2%	59.1%	26.9%	42.2%	28.5%
CC(=O)Nc1ccc(S(=O)(=O)Cl)cc1	101%	114%	115%	115%	96%	111%	108%	107%
CC(=O)c1cc(Nc2cc(C)nc(N)n2)cc(C(C)=O)c1	85.9%	98.7%	117%	92.2%	110%	97%	51.9%	97.3%
COc1cc(N2C(=O)C=CC2=O)ccc1N1C(=O)C=CC1=O	77.4%	95.3%	109%	85.4%	98.8%	107%	114%	109%
COC(=O)CC(=O)C(=O)OC	99.9%	101%	120%	104%	97.6%	93.4%	104%	106%
CC(O)CN(CC(C)O)N(CC(C)O)CC(C)O (centres undefined)	105%	94.9%	104%	104%	101%	102%	107%	109%
CC(=O)Nc1ccc(CC#N)cc1Br	94.4%	109%	104%	99.3%	96.7%	96.8%	96.7%	107%
C[C@@H](c1ccc2c(c1)[nH]c1ccc(Cl)cc12)c1nc2ccccc2[nH]1	62.3%	83.4%	103%	95.2%	27.6%	93.5%	100%	90.7%
COc1ccc(C2=C/C(=C\c3ccc(Cl)cc3)C(=O)NN2C(=S)NN)cc1	76.6%	101%	109%	99.4%	75.3%	94.9%	109%	100%
CCOC(=O)CCCCCCCCC(=O)OCC	89.6%	109%	112%	107%	102%	110%	98.4%	105%
